# In paper PMC7862700, “An all-to-all approach to the identification of sequence-specific readers for epigenetic DNA modifications on cytosine”:
# Key:
# Assay in all cases: DAPPL (digital affinity profiling via proximity ligation, sequencing); 10 mM Tris-HCl pH 7.5, 50 mM NaCl, 1 mM DTT, 4% glycerol, room temperature, 30 min; GST-TFs on glutathione beads, 16-mer random dsDNA library, 0.1% formaldehyde crosslink after washing; high values mean tight binding
# Details in all cases: protein: recombinant; tags: N-terminal GST; dsDNA, one strand shown
# FLI1 = target: T1, FLI1 (Homo sapiens, UniProt Q01543 1-452)
# T1 sequence: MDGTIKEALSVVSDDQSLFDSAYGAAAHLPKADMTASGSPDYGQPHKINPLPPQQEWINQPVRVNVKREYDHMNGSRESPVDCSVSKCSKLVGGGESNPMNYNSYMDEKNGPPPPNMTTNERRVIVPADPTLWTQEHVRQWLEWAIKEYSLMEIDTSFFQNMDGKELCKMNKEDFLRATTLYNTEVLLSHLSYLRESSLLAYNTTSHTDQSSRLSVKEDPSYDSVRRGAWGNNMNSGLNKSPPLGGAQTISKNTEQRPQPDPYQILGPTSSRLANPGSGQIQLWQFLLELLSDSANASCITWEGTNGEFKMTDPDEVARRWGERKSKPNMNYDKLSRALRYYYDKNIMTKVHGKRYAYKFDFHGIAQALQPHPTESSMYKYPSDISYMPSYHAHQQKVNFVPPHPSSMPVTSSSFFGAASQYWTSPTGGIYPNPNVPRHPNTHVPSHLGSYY
# Method in brief: (§1)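 Binding signal is each hexamer's read frequency for a factor divided by its frequency in the tag-only sample. The factors were GST-fused human transcription factors from yeast, captured on glutathione beads, DNA-barcoded and pooled with that sample. Pools were incubated with 200 nmole of a random double-stranded 16-mer DNA library in Tris/NaCl/DTT/glycerol buffer at room temperature for 30 min, then washed, crosslinked with 0.1% formaldehyde, proximity-ligated with BsaI/T4 ligase (1 h, 37 °C), PCR-amplified and sequenced on an Illumina NextSeq500.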
# ELK1 = target: T2, ELK1 (Homo sapiens, UniProt P19419 1-428)
# T2 sequence: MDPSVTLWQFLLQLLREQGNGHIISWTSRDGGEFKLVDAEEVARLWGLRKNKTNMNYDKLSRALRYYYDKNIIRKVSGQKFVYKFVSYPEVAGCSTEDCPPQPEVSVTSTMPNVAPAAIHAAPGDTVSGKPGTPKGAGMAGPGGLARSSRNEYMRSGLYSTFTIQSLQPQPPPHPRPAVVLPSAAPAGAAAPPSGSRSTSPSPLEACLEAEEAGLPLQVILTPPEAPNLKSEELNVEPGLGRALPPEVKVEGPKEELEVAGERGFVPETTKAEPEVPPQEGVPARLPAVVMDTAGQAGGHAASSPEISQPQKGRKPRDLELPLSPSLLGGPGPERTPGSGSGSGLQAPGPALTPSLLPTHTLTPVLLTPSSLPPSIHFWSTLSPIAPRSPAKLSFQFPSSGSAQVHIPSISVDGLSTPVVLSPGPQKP
# Method in brief: as §1
# GABPA = target: T3, GABPA (Homo sapiens, UniProt Q06546 1-454)
# T3 sequence: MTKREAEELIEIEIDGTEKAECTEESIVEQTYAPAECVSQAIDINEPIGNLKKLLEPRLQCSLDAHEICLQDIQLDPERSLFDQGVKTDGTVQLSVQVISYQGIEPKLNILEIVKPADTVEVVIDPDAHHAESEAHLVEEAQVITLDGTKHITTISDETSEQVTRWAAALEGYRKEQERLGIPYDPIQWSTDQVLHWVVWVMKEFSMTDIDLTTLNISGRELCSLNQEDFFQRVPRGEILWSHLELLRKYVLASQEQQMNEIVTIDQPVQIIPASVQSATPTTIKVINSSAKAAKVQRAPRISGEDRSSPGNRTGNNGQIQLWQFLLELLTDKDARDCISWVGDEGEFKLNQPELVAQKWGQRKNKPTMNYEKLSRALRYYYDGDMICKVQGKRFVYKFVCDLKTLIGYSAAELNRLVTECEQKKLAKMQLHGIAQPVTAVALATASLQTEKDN
# Method in brief: as §1
# ERG = target: T4, ERG (Homo sapiens, UniProt P11308 1-479)
# T4 sequence: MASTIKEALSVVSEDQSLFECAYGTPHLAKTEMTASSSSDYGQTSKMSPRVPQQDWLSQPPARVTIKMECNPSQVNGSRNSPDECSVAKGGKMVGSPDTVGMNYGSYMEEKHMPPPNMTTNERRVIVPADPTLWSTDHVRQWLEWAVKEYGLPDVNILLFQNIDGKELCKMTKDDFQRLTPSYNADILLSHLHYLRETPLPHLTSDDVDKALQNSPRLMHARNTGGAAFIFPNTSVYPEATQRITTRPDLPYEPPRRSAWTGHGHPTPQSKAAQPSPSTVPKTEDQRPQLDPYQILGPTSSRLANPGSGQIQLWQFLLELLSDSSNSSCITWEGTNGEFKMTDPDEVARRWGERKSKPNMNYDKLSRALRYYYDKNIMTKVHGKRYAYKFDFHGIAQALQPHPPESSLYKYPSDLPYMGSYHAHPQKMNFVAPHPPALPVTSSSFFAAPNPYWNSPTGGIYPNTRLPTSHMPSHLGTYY
# Method in brief: as §1
# ELF1 = ELF1 (Homo sapiens, UniProt P32519 1-619)
# Method in brief: as §1
# EHF = target: T5, EHF (Homo sapiens, UniProt Q9NZC4 1-300)
# T5 sequence: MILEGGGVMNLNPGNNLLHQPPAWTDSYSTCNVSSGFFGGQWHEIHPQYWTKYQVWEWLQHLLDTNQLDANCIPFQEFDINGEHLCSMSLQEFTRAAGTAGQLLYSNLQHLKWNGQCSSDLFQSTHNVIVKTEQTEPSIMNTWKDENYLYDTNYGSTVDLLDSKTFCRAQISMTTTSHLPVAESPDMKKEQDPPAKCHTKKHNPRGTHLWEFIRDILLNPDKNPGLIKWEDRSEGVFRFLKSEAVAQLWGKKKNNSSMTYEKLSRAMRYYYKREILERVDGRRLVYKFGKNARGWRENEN
# Method in brief: as §1
# SPI1 = SPI1 (Homo sapiens, UniProt P17947 1-270)
# Method in brief: as §1
# SPIB = SPIB (Homo sapiens, UniProt Q01892 1-262)
# Method in brief: as §1
# ELK3 = target: T6, ELK3 (Homo sapiens, UniProt P41970 1-407)
# T6 sequence: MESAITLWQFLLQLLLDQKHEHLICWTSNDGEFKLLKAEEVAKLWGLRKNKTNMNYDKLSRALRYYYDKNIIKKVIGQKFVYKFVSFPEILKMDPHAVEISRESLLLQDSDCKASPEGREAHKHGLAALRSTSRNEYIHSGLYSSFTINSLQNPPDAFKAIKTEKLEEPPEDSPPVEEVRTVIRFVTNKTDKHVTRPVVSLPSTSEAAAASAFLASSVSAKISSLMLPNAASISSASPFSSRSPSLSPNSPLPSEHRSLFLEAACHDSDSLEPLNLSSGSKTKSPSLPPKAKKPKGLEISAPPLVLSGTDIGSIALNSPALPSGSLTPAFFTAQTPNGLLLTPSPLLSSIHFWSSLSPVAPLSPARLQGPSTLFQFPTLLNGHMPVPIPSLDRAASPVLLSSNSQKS
# Method in brief: as §1
# ELF1, sequence (P32519 whole entry): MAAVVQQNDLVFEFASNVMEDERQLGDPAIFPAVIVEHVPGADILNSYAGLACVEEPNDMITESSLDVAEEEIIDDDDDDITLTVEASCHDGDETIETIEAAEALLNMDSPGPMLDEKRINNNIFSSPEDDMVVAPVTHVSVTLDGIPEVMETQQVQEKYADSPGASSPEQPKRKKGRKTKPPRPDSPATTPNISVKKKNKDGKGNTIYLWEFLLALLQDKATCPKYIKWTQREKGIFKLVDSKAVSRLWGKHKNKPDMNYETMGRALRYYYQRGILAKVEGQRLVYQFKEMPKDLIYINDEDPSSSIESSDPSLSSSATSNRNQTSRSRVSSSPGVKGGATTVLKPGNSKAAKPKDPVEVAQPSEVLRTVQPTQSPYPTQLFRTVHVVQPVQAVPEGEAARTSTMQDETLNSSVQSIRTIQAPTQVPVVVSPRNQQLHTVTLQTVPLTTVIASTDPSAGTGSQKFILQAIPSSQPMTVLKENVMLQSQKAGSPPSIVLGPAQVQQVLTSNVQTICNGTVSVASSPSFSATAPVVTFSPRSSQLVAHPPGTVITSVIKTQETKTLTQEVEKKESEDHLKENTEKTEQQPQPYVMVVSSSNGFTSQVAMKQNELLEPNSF
# SPIB, sequence (Q01892 whole entry): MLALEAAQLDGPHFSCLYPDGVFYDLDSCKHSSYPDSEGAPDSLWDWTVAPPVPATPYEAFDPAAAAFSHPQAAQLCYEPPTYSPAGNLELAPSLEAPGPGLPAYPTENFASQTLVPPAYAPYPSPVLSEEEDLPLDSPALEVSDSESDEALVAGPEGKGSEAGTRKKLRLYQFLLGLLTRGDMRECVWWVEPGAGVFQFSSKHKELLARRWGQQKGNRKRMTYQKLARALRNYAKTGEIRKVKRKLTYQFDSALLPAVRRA
sequence,measurement,setting,value
CTCGCT,binding signal,FLI1,"1.81 fold enrichment (6-mer frequency, TF over GST control)"
same,binding signal,ELK1,"1.67 fold enrichment (6-mer frequency, TF over GST control)"
same,binding signal,GABPA,"1.72 fold enrichment (6-mer frequency, TF over GST control)"
same,binding signal,ERG,"1.63 fold enrichment (6-mer frequency, TF over GST control)"
same,binding signal,ELF1,"1.75 fold enrichment (6-mer frequency, TF over GST control)"
same,binding signal,EHF,"1.6 fold enrichment (6-mer frequency, TF over GST control)"
same,binding signal,SPI1,"1.54 fold enrichment (6-mer frequency, TF over GST control)"
same,binding signal,SPIB,"1.81 fold enrichment (6-mer frequency, TF over GST control)"
same,binding signal,ELK3,"1.41 fold enrichment (6-mer frequency, TF over GST control)"
